Experimental data reported in PubChem BioAssay (Tox21).
Records with an inconclusive call do not appear. Unmarked numbers belong to inactive results. Active and inactive are the calls of the source. Calls come from the whole dose curve; as a rule, active = well fitted activation curve with a large enough effect in the signal ratio in the repeat runs (not every such curve was filed as active); inconclusive = weak or mixed curves; inactive = flat fitted curve, though single readings scatter; the % refers to the signal ratio.

assay: p53 small molecule agonists, cell-based qHTS assay (AID 1963582); details: HCT-116 p53RE-bla reporter, beta-lactamase FRET ratio, 16 h; series mostly up to 66 µM; activation: at the top concentration
From the text: National Center for Advancing Translational Sciences [NCATS]
Division of Preclinical Innovation [DPI]
U.S. Environmental Protection Agency [EPA]
National Institutes of Environmental Health Sciences [NIEHS]
National Toxicology Program [NTP]
U.S. Food and Drug Administration [FDA]
p53, a tumor suppressor protein, is activated following cellular insult, including DNA damage and other cellular stresses. The activation of p53 regulates cell fate by inducing DNA repair, cell cycle arrest, apoptosis, or cellular senescence. The activation of p53, therefore, is a good indicator of DNA damage and other cellular stresses. […] The activation of the reporter gene under culture conditions can be detected by fluorescence intensity. This cell line was used to screen the Tox21 10K compound library in a 1536-well plate format and to identify agonists that activate the p53 signaling pathway.
Tox21 Assay Protocol Summary:
The p53RE-bla cells were dispensed at 4,000 cells/5 ul/well in 1536-well black wall/clear bottom plates using a Multidrop dispenser. After the assay plates were incubated at a 37 C/5% CO2 incubator for 5 hours, 23 nL of compounds dissolved in DMSO, positive controls or DMSO only was transferred to the assay plate by a pin tool. The plates were incubated at 37 C for 16 hours. After 1 uL of LiveBLAzerTM B/G FRET substrate was added using a Flying Reagent Dispenser, the plates were incubated at room temperature for 2 hours, and fluorescence intensity was measured by an Envision plate reader.
% is set by controls: 0 for no effect and ±100 for the full control effect.

Row | SMILES | Potency | activation
1 | CN1CSC(=S)N(C)C1 | inactive | –
2 | CCCC(=O)Cl | – | -1.41%
3 | C=CC(N)=O | inactive | –
4 | O=C1CC(=O)NC(=O)N1 | – | -8.04%
5 | CCC12COCN1COC2 | inactive | –
6 | CN(C)c1ccc(N(C)C)cc1 | – | -4.63%
7 | CC(C)C(=O)OCC(C)(C)C(OC(=O)C(C)C)C(C)C (stereo not given) | inactive | –
8 | Nc1nc(N)nc(NC2CC2)n1 | inactive | –
9 | C=CCOC(Cn1ccnc1)c1ccc(Cl)cc1Cl (stereo not given) | – | 11.1% [at 30.3 µM]
10 | NC(=O)O | – | 1.09%
11 | CN(C)C(=O)Nc1ccc(Cl)cc1 | inactive | –
12 | CCN(CC)c1ccccc1 | inactive | –
13 | S=c1[nH]c2ccccc2[nH]1 | inactive | –
14 | C[C@]1(O)CC[C@H]2[C@@H]3CCC4=CC(=O)CC[C@]4(C)[C@@]3(F)[C@@H](O)C[C@@]21C | – | -5.55%
15 | O=C/C=C/c1ccccc1 | inactive | –
16 | CC(C)C(C)(N)C#N (stereo not given) | – | -0.136%
17 | Nc1ccc(Cl)cc1N | – | -1.29%
18 | O=[N+]([O-])c1ccc([As](=O)(O)O)cc1 | inactive | –
19 | CCCCCCCCCc1ccc(O)cc1 | inactive | –
20 | COP(=O)(O)OC | – | 1.08%

Row | SMILES | Potency | activation
21 | CCCCCCCCCCCOC(=O)c1ccccc1C(=O)OCCCCCCCCCCC | inactive | –
22 | O=C(CBr)c1ccc(O)cc1 | – | -0.791%
23 | NNC(=S)NN | – | -5.1%
24 | CCN(C)N=O | – | -3.97%
25 | CCCCOC(=O)c1ccccc1C(=O)OCCCC | inactive | –
26 | CC1=C2[C@H]3OC(=O)[C@@H](C)[C@@H]3CC[C@@]2(C)C=CC1=O | – | -3.3% [at 30.3 µM]
27 | N#Cc1cc([N+](=O)[O-])ccc1N | – | 1.97%
28 | CCCCCCCCOC(=O)c1ccc(C(=O)OCCCCCCCC)c(C(=O)OCCCCCCCC)c1 | – | -1.47%
29 | Clc1ccc(C(c2ccc(Cl)cc2)C(Cl)(Cl)Cl)cc1 | – | 1.03% [at 30.3 µM]
30 | Cc1ccc(N)c(N)c1 | inactive | –
31 | c1ccc(N2CCNCC2)cc1 | – | 1.34% [at 30.3 µM]
32 | O=[N+]([O-])c1cccc(O)c1 | – | 1.62%
33 | C[N+](=O)[O-] | – | 0.093%
34 | C=C(C)CCl | inactive | –
35 | FC(F)(F)c1ccc(Cl)cc1 | – | 8.85%
36 | CNC(=O)O/N=C/C(C)(C)S(C)(=O)=O | inactive | –
37 | CCOc1ccc(N)cc1 | – | 0.832%
38 | COCC(=O)N(c1c(C)cccc1C)N1CCOC1=O | – | -1.33%
39 | ClC(Cl)(Cl)C(Cl)(Cl)Cl | – | -3.01%
40 | OCCCCO | inactive | –
